Compound activity as filed in PubChem.
PAFAH1B2 inh: PAFAH1B2 (human) inhibition. actives 1.2% (n = 340,000). P68402. recombinant PAFAH1B2, FP-rhodamine activity probe, fluorescence polarization. inhibition, % at 3.39 µM. AID 492953;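 active means inhibition above the mean of all tested compounds plus 3 SD, cut at about 24% in these data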
Target sequence (P68402 whole entry, looked up): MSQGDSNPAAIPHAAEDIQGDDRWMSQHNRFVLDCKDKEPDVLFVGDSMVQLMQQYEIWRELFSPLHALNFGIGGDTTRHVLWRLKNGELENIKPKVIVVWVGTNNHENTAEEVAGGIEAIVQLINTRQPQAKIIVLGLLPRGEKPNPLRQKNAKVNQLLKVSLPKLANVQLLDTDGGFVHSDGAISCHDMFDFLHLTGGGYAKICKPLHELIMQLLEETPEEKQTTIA
EBNA-1 inh: blocks EBNA-1 binding to DNA; AID 1950; EBNA-1 DNA binding, fluorescence polarization; actives 0.34% (n = 300,000); inhibition, % at 14.8 µM; in the data active means inhibition above about 28%
ZTA counter: ZTA (EBV) inhibition in EBNA-1 counter-screen. ZTA-DNA binding, fluorescence polarization. P03206. actives 0.15% (n = 320,000). inhibition, % at 11 µM. AID 2234; in the data active means inhibition above about 33%
Target sequence (P03206 whole entry, looked up): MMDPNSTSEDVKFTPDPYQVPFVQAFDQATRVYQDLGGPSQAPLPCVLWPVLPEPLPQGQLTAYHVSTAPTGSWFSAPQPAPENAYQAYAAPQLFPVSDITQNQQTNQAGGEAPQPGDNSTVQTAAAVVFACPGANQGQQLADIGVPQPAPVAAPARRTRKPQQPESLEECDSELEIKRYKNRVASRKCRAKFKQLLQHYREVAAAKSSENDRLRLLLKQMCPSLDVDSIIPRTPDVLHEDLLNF
PAFAH2 inh: inhibitors of human PAFAH2; recombinant PAFAH2, FP-rhodamine activity probe, fluorescence polarization; Q99487; inhibition, % at 3.39 µM; actives 0.99% (n = 340,000);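 active means inhibition above the mean over all tested compounds plus 3 SD, cut at about 30% in these data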;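 further: inhibitors block probe labeling of enzyme so polarization drops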
PAFAH1B3 inh: PAFAH1B3 (human) inhibition; actives 0.28% (n = 340,000); Q15102; recombinant PAFAH1B3, FP-rhodamine probe, fluorescence polarization; inhibition, % at 3.39 µM;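 active means inhibition above the screen-wide average of all tested compounds plus 3 SD, cut at about 25% in these data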
Target sequence (Q15102 whole entry, looked up): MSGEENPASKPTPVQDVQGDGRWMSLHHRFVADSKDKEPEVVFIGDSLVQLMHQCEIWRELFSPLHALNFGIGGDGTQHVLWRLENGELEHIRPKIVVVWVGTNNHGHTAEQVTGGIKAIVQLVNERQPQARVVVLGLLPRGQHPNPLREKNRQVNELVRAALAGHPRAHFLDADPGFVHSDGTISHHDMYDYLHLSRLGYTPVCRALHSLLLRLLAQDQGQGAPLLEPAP
pPAFAH inh: pPAFAH (human) enzyme inhibition; Q13093; recombinant pPAFAH, FP-rhodamine probe fluorescence polarization; inhibition, % at 3.39 µM; actives 1.5% (n = 330,000); AID 463082;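 active means inhibition above the mean inhibition across the screen plus 3 SD, cut at about 25% in these data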;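 further: inhibitors block binding of the rhodamine activity-based probe so polarization drops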
PAFAH2 FP conf: confirmation of human PAFAH2 inhibitors; shares compounds with PAFAH2 inh; recombinant PAFAH2, FP-rhodamine activity probe, fluorescence polarization; inhibition, % at 3.39 µM; actives 65% (n = 2,300);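 active means mean inhibition over three repeats above a set limit taken from the earlier primary screen, cut at about 30% in these data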;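 further: inhibitor blocks binding of rhodamine activity probe so polarization falls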
Large screens that a line does not name were inactive (follow-up assays come after a bar, where shown). The list is not random: actives were taken first. Their share in the collection is about 2.9%.

Cc1ccccc1S(=O)Cc1ccc(C(=O)NCCN2CCOCC2)o1 (centres undefined)	none
CC(C)NC(=O)N(C)C[C@H]1Oc2c(NC(=O)Nc3ccc(C(F)(F)F)cc3)cccc2C(=O)N([C@H](C)CO)C[C@@H]1C	none (no result: EBNA-1 inh, ZTA counter)
Cc1ccc(NC(=O)COC(=O)c2ccccc2Cl)cc1S(=O)(=O)N(C)C	PAFAH2 inh 58 | PAFAH2 FP conf 39
Cc1ccc(/C=C2\Oc3c(ccc(O)c3CN3CCN(C)CC3)C2=O)cc1	none
O=C(CCc1[nH]c2ccccc2c1Sc1ccccc1)NCCO	PAFAH2 inh 37 | PAFAH2 FP conf inactive
COc1cccc(C(=O)OCC(=O)NCCC2=CCCCC2)c1	PAFAH2 inh 37.6 (no result: EBNA-1 inh, ZTA counter) | PAFAH2 FP conf inactive
CC1CCCC(NC(=O)COC(=O)c2cc3ccccc3oc2=O)C1C (centres undefined)	PAFAH2 inh 37 (no result: EBNA-1 inh, ZTA counter) | PAFAH2 FP conf inactive
COc1ccc(C(=O)O/N=C(\N)Cc2cccs2)cc1OC	PAFAH2 inh 78.5 | PAFAH2 FP conf 76.3
CCOC(=O)C1=C(C)N=c2s/c(=C\c3ccc(O)c([N+](=O)[O-])c3)c(=O)n2C1c1ccccc1OC (centres undefined)	PAFAH2 inh 36 | PAFAH2 FP conf inactive
COc1ccc(C(=O)N/N=C/c2cc3ccccc3[nH]c2=S)cc1	PAFAH2 inh 43.3 | PAFAH2 FP conf inactive
COc1ccc(-n2nnnc2SCC(N)=O)cc1	none
Cc1ccsc1C(=O)NNC(=O)c1csc(N2CCOCC2)n1	none
CCN1CCN(c2ccc(S(=O)(=O)N3CCOCC3)cc2NC(=O)c2ccc(Cl)s2)CC1	none
Cc1cccc(NC(=O)c2ccc3c(c2)OCCO3)c1C	none
O=C(O)CN1C(=O)/C(=C\c2ccccc2OCc2ccc(F)cc2)SC1=S	PAFAH2 inh 38.5 | PAFAH2 FP conf 35.2
O=C(Nc1ccccn1)c1ccc([N+](=O)[O-])o1	none
CCOc1cc(C(=O)N2CCC(CC3CC(c4ccccc4)=NO3)(C(=O)NCc3ccc(OC)cc3)CC2)cc(OCC)c1OCC (centres undefined)	PAFAH2 inh 30 | PAFAH2 FP conf inactive
COc1ccc(/C=C/c2nc3sc4c(c3c(=O)o2)CCC4)cc1	none
COc1cc(C(=O)OCC(=O)NC2CC2)ccc1OCCC(C)C	PAFAH2 inh 71.1 (no result: EBNA-1 inh) | PAFAH2 FP conf 67.7
Cc1ccc(C)c(SCC(=O)NNC(=O)c2csc(N3CCOCC3)n2)c1	PAFAH2 inh 30 | PAFAH2 FP conf 31
Cc1cccc(Cc2ncc(C(F)(F)F)cc2Cl)c1	none
CC(C)(C)SC(=O)CC1NS(=O)(=O)OCC1NC(=O)OCC(Cl)(Cl)Cl (centres undefined)	PAFAH2 inh 49 | PAFAH2 FP conf 34
NC(=O)CN(N=Nc1cccc([N+](=O)[O-])c1)c1cccc([N+](=O)[O-])c1	none
NC(=O)COC(=O)c1ccccc1SCC(=O)NC1CCCCCCC1	PAFAH2 inh 39 | PAFAH2 FP conf 37
CCOC(=O)c1[nH]c2ccc(OCC)cc2c1CCCN1C(=O)c2ccccc2C1=O	none
CC(NC(=O)c1ccc(N(C)C)cc1)C1CC2CCC1C2 (centres undefined)	PAFAH2 inh 46 (no result: EBNA-1 inh, ZTA counter, pPAFAH inh) | PAFAH2 FP conf 33
O=C(Nc1ccc(-c2csc(Nc3ccccc3)n2)cc1)c1cc([N+](=O)[O-])cc(C(F)(F)F)c1	PAFAH2 inh 50 | PAFAH2 FP conf inactive
COC(=O)c1ccc(NC(C)C(=O)OC)c([N+](=O)[O-])c1 (centres undefined)	none
CCNc1cc2n(c(=O)n1)CCc1cc(OC)c(OC)cc1-2	none
COc1cc2c(cc1OC)-c1cc(NCc3ccccn3)nc(=O)n1CC2	PAFAH2 inh 31.0 | PAFAH2 FP conf inactive
CC(C)NC(=O)COC(=O)c1ccc(NS(=O)(=O)c2ccc3c(c2)OCCO3)cc1	PAFAH2 inh 51.3 | PAFAH2 FP conf 43.0
O=C(O)CSc1nc2ccccc2s1	none
Cc1cnc(C(=O)Nc2nnc(SCc3c(Cl)cccc3Cl)s2)cn1	PAFAH2 inh 59.7 | PAFAH2 FP conf 49.7
C[C@@H]1NC(=O)c2cc([N+](=O)[O-])cc(I)c2OCC[C@@H](C(N)=O)NC(=O)[C@H](CCCCN)NC1=O	none
CCN(CC)CCOC(=O)c1ccc(N/C=C(/C#N)c2nc(-c3ccc4c(c3)OCO4)cs2)cc1	none
CC(C)C(NC(=O)c1c(F)cccc1F)C(=O)OCN1C(=O)c2ccccc2C1=O (centres undefined)	none (no result: EBNA-1 inh)
CCN(CC)C(=O)Cn1cc(S(=O)(=O)CC(=O)Nc2ccc(F)cc2)c2ccccc21	none
COc1ccc(C(=O)N(Cc2ccco2)Cc2cc3cc(C)ccc3[nH]c2=O)cc1OC	none
COc1cccc(NC(=O)COC(=O)c2ccc3c(c2)OCO3)c1	PAFAH2 inh 83 (no result: EBNA-1 inh, ZTA counter, pPAFAH inh) | PAFAH2 FP conf 73
COc1cc(N)c(Cl)cc1C(=O)OCC(=O)NCC1CCCCC1	PAFAH2 inh 60.0 (no result: EBNA-1 inh, ZTA counter) | PAFAH2 FP conf 52.0
Cn1ccc(C(=O)OCC(=O)Nc2cccc(Cl)c2)n1	PAFAH2 inh 83 | PAFAH2 FP conf 78
Cc1cc(C)c(S(=O)(=O)N2CCC(C(=O)NCc3ccncc3)CC2)c(C)c1	PAFAH2 inh 101 | PAFAH2 FP conf inactive
O=C(COC(=O)c1ccc(NS(=O)(=O)c2cccs2)cc1O)NC1CCCCC1	PAFAH2 inh 34 | PAFAH2 FP conf inactive
O=C(CCS(=O)(=O)c1ccc(F)cc1)N1CCN(c2ccccc2)CC1	PAFAH2 inh 32.3 | PAFAH2 FP conf inactive
O=C1CCCCC1(O)Cc1ccc2c(c1)OCO2 (centres undefined)	none (no result: EBNA-1 inh, ZTA counter, pPAFAH inh)
C=CCOc1ccc(C(=O)O)cc1Cl	none
CCc1cc(=O)oc2c3c(cc(OCC(=O)NCCC(=O)O)c12)OC(C)(C)CC3	PAFAH2 inh 38 | PAFAH2 FP conf inactive
O=C(COC(=O)c1ccc2ncsc2c1)Nc1cc(Cl)ccc1F	PAFAH2 inh 66 (no result: EBNA-1 inh, ZTA counter, pPAFAH inh) | PAFAH2 FP conf 60
Cc1cc(C(=O)OCC(=O)NC2CCCCC2C)c2ccccc2n1 (centres undefined)	none (no result: EBNA-1 inh, ZTA counter)
CCN(CC)S(=O)(=O)c1ccc2c(c1)nc(CCC(=O)OCC(=O)Nc1cc(Cl)cc(Cl)c1)n2C	PAFAH2 inh 73.1 | PAFAH2 FP conf 83.5
Cc1ccc(NC(=O)COC(=O)c2ccc(C)c(S(=O)(=O)N3CCOCC3)c2)cc1	PAFAH2 inh 71 (no result: EBNA-1 inh, ZTA counter, pPAFAH inh) | PAFAH2 FP conf 71
O=C(COC(=O)/C=C/c1cccs1)Nc1ccccc1Cl	PAFAH2 inh 58 | PAFAH2 FP conf 36
CCSc1ccccc1C(=O)NC1CCCCC1	none
COc1ccc(C(=O)OCc2nnc(-c3ccccc3)o2)cc1S(=O)(=O)N1CCOCC1	PAFAH2 inh 79 | PAFAH2 FP conf 71
Cc1ccc(C(=O)CC(=O)c2ccccc2)cc1	none
COc1cc(C(=O)OCC(=O)NCC2CCCCC2)ccc1OCC(C)C	PAFAH2 inh 67.5 | PAFAH2 FP conf 60.6
Cc1ccc(/C=C/C(=O)OCC(=O)NCCc2ccc(S(N)(=O)=O)cc2)o1	none (no result: EBNA-1 inh, ZTA counter)
O=C(COC(=O)/C=C/c1ccc2c(c1)OCO2)Nc1ccccc1	PAFAH2 inh 79 | PAFAH2 FP conf 81
O=C(O)CCc1ccc(S(=O)(=O)Nc2ccccc2C(=O)NCCc2ccccc2)cc1	none
